# Results filed as inconclusive are left out. Entries that show only a call come without a potency. Activity calls are given as the source filed them. Unless noted, calls come from the whole dose curve; as a rule, active = well fitted activation curve with a large enough effect in the main read-out, with a control signal flat (not every such curve was filed as active); inconclusive = small, poorly fitted or top-dose-only effect, or effect the other way, or a change in a side signal; inactive = flat fitted curve, though single readings scatter.
# How the values were obtained:
# [1] = target: 3',5'-cyclic-AMP phosphodiesterase 4B (Homo sapiens) (UniProt Q07343); assay: qHTS Assay for Inhibitors of PDE-IV (AID 607)
# Sequence of 3',5'-cyclic-AMP phosphodiesterase 4B (Homo sapiens) (Q07343 whole entry, looked up): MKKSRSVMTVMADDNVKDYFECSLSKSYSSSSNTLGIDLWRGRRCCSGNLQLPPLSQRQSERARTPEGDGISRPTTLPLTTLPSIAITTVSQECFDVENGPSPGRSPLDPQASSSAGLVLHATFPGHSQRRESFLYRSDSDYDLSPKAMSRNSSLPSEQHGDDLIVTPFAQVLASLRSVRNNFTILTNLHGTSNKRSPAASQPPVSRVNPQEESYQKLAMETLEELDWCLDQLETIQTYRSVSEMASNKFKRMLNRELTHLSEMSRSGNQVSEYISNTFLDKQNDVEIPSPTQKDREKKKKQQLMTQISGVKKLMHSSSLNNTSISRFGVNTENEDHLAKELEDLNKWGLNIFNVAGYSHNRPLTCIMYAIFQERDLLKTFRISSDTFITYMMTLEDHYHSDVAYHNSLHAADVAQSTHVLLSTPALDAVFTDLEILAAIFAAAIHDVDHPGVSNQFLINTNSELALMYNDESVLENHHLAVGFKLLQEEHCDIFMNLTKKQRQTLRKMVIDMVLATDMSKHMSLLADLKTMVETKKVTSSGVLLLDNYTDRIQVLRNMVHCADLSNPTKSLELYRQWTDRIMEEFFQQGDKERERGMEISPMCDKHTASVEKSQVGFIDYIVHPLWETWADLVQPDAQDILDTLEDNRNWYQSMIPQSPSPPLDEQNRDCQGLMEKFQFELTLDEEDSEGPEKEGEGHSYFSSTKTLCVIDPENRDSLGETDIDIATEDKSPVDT
# Outline: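 The readout is membrane depolarisation from a cAMP-sensing CNG channel, detected with a potential dye at ex 535/em 590. Cells were HEK293-derived (endogenous PDE-IV) at 1000 cells/well, titrated up to 22.9 uM final.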
# [2] = Cellular Toxicity (caspase-3) HepG2 (AID 654; active = well fitted curve in the direction sought with a large enough effect; an effect the other way counts as inactive or inconclusive; note: potency is the fitted concentration of half-maximal effect;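 for caspase-3 activation: cells exposed to compound for 16 hours before reading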)
# Outline: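 Luminescent Caspase-Glo 3/7 readout after 16 hr compound exposure of human hepatocellular carcinoma HepG2 cells at 37 °C; qHTS concentration-response, normalized DMSO = 0%, 100 uM tamoxifen = 100%; AC50 by standard Hill equation.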
# [3] = Cellular Toxicity (caspase-3) Jurkat (AID 655; active = well fitted curve in the direction sought with a large enough effect; an effect the other way counts as inactive or inconclusive;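 note: potency is the fitted concentration of half-maximal effect; cells exposed to compound for 16 h at 37 °C before reading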)
# Outline: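 Jurkat cells (5000/well) in complete medium were treated with compounds for 16 hr at 37 °C, then Caspase-Glo 3/7 luminescence was read after 20 min at room temperature. Data normalized to DMSO (basal) and 100 uM tamoxifen (100%); AC50 from Hill fit.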
# [4] = Cellular Toxicity (caspase-3) HUV-EC-C (AID 656; active = well fitted curve in the direction sought with a large enough effect; an effect the other way counts as inactive or inconclusive)
# Outline: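 HUV-EC-C endothelial cells, 1000/well, were pre-incubated 5 hr at 37°C, then exposed to compounds for 16 hr at 37°C. Caspase-Glo 3/7 luminescence was read after 20 min at room temperature. AC50 came from Hill fits, normalized to DMSO and 100 uM tamoxifen.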
# [5] = Cellular Toxicity (caspase-3) SHSY5Y (AID 657; active = well fitted curve in the direction sought with a large enough effect; an effect the other way counts as inactive or inconclusive)
# Outline: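 SH-SY5Y human neuroblastoma cells (1500/well) were treated with compounds for 16 h at 37 °C, then Caspase-Glo 3/7 luminescence was read after 1 h at room temperature. Data normalized to DMSO and 10 uM staurosporine; AC50 from Hill fits.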
# [6] = Cellular Toxicity (caspase-3) BJ (AID 658; active = well fitted curve in the direction sought with a large enough effect; an effect the other way counts as inactive or inconclusive)
# Outline: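 qHTS, BJ fibroblasts, 1000 cells/well; 5 hr preincubation, 16 hr compound, 37 °C; Caspase-Glo 3/7 reagent, 1 hr RT; luminescence. DMSO = 0%, 10 uM staurosporine = 100%. Hill-equation AC50.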
# [7] = Cellular Toxicity (caspase-3) MRC-5 (AID 659; active = well fitted curve in the direction sought with a large enough effect; an effect the other way counts as inactive or inconclusive; note: potency is the fitted concentration of half-maximal effect); conditions: Potency: caspase-3 activation
# Outline: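 MRC-5 fibroblasts, 1500/well; 16 h cpd, 37 °C; Caspase-Glo 3/7, 1 h RT; lumi read. Norm: DMSO = 0%, 10 uM staurosporine = 100%. Hill-fit AC50 from qHTS conc-response.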
# [8] = Cellular Toxicity (caspase-3) Mesangial (AID 660; active = well fitted curve in the direction sought with a large enough effect; an effect the other way counts as inactive or inconclusive;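 note: combined caspase 3 and 7 activity read by Caspase-Glo luminescence; cells exposed to compound for 16 h before the caspase read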)
# Outline: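 Luminescent Caspase-Glo 3/7 readout (aminoluciferin substrate cleavage, 20 min RT) after 16 h compound exposure at 37 °C of normal human mesangial cells. Signal increase normalized between DMSO basal and 100 uM tamoxifen; Hill-equation AC50.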
# [9] = Cellular Toxicity (caspase-3) SK-N-SH (AID 661; active = well fitted curve in the direction sought with a large enough effect; an effect the other way counts as inactive or inconclusive)
# Outline: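 Luminescent Caspase-Glo 3/7 read-out after 16 hr compound exposure of SK-N-SH neuroblastoma cells at 37 °C. Signal increase normalized to DMSO (basal) and 10 uM staurosporine (100%); AC50 from Hill equation fits of qHTS concentration-response data.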
smiles,measurement,setting,value
CCCCN1CCCC[C@H]1C(=O)Nc1c(C)cccc1C,outcome,[1],inactive
O=C(CCCN1CCN(c2ccccn2)CC1)c1ccc(F)cc1,outcome,[1],inactive
Cc1c(O)cccc1C(=O)N[C@@H](CSc1ccccc1)[C@H](O)CN1C[C@H]2CCCC[C@H]2C[C@H]1C(=O)NC(C)(C)C,Potency,[2],63.1 µM (active)
same,Potency,[3],31.6 µM (active)
same,outcome,[4],inactive
same,outcome,[5],inactive
same,outcome,[6],inactive
same,Potency,[7],50.1 µM (active)
same,outcome,[8],inactive
OCCN1CCN(CCCN2c3ccccc3Sc3ccc(Cl)cc32)CC1,outcome,[1],inactive
c1ccc2c(CC3=NCCN3)cccc2c1,outcome,[1],inactive
CC1=C(CC(=O)O)c2cc(F)ccc2/C1=C\c1ccc(S(C)(=O)=O)cc1,outcome,[1],inactive
CCCn1cnc2c1c(=O)n(CCCCC(C)=O)c(=O)n2C,outcome,[1],inactive
CC1(C)OC(=O)NC1=O,outcome,[1],inactive
Nc1ccc(S(=O)(=O)NC(=O)c2ccccc2)cc1,outcome,[1],inactive
NC1CCN(c2cccc(Cl)n2)CC1,outcome,[1],inactive
C#CCN(C)Cc1ccccc1,outcome,[1],inactive
Nc1ccc(S(=O)(=O)Nc2ccc(Cl)nn2)cc1,outcome,[1],inactive
Cn1cc[nH]c1=S,outcome,[1],inactive
C[C@H](N)[C@H](O)c1cccc(O)c1,outcome,[1],inactive
Nc1cc(=O)[nH]c(N)n1,outcome,[1],inactive
N=c1c[n+](N2CCOCC2)[n-]o1,outcome,[1],inactive
C=Cc1c(C)c2cc3[nH]c(cc4nc(cc5nc(cc1[nH]2)C(C)=C5CCC(=O)O)C(CCC(=O)O)=C4C)c(C)c3C=C,outcome,[1],inactive
NC(N)=NCCC[C@H](N)C(=O)O,outcome,[1],inactive
NS(=O)(=O)c1cc2c(cc1Cl)NC(CSCc1ccccc1)=NS2(=O)=O,outcome,[1],inactive
Cc1cc2c(cc1S(N)(=O)=O)S(=O)(=O)CCC2,outcome,[1],inactive
COc1ccc2c(c1)C(=O)N(CCc1ccc(S(=O)(=O)NC(=O)NC3CCCCC3)cc1)C(=O)C2(C)C,outcome,[1],inactive
CN(C)CCC=C1c2ccccc2CCc2ccccc21,outcome,[1],inactive
same,Potency,[2],inactive
same,outcome,[4],inactive
same,outcome,[5],inactive
same,outcome,[6],inactive
same,Potency,[7],inactive
same,outcome,[8],inactive
same,outcome,[9],inactive
CNCCCC1c2ccccc2C=Cc2ccccc21,outcome,[1],inactive
